# Data taken from PubChem BioAssay AID504465 (National Center for Advancing Translational Sciences (NCATS), 2011).
# The whole screen tested about 2,100 compounds, of which about 210 (10%) were called active. Another 53% or so got no clear call; they are omitted. The list shows a part of the results. Values without a mark were called inactive. Calls follow the shape of the dose curve; as a rule, active = well fitted inhibition curve with a large enough effect; inconclusive = small, poorly fitted or top-dose-only effect, or effect the other way; inactive = no such curve, though single readings can be large or run the other way.
# Experiment: IN Cell qHTS Assay for Inhibitors of the mTORC1 Signaling Pathway in MEF (Tsc2-/-, p53-/-) Cells: Sytravon; also: nearly all actives have a fitted effect of over 60% in size
# Conditions: phospho-rpS6 immunofluorescence, 24 h; series mostly up to 38.3 µM; activity, negative = inhibition: at the top concentration
# Text: NIH Molecular Libraries Probe Production Centers Network [MLPCN] NIH Chemical Genomics Center [NCGC] MLPCN Grant: NS059428-01 Assay Submitter (PI): Blenis, John; Hoffman, Greg; Harvard University NCGC Assay Overview: Thee mammalian target of rapamycin (mTOR) is an intracellular serine/threonine kinase Aberrant regulation of mTOR signaling plays a causative role in a number of human diseases, including cancer, benign tumors such as lymphangioleiomyomatosis (LAM) and Tuberous Sclerosis Complex (TSC), and metabolic diseases such as diabetes and obesity. This project aims to identify inhibitors of ribosomal protein S6 (rpS6) phosphorylation. The phosphorylation of rpS6 is a key event downstream of mTOR activation. The assay uses a phospho-specific antibody of phospho-rpS6 to detect inhibitors of mTOR activation. Mutations in the Tsc1 and Tsc2 genes are the underlying genetic lesions responsible for TSC, causing constitutive activation of the mTORC1 pathway and leading to profound effects on cell metabolism. Aberrant metabolism in cancer has recently received significant attention as a target to develop therapeutic agents in the treatment of cancer1. As Tsc2-/- cells have lost the ability to respond to energy and growth factor deprivation, these cells are unable to properly down regulate cellular biosynthetic processes in response to metabolic stress, and are thus extremely sensitive to glucose deprivation-induced death.2 A central goal of this project is to explore the unique cell survival and metabolic properties of cells with Tsc1 or Tsc2 by screening for compounds that selectively target the Tsc2-/- MEFs by screening both Tsc2-/- and WT MEF cell lines. We hope to better understand these aspects of TSC physiology in order to exploit them for therapeutic benefit.
# NCGC IN Cell Assay Protocol: For quantitative high throughput analysis of mTORC1 signaling, we developed a cell-based assay for immuno-fluorescence based detection of rpS6 phosphorylation on the Acumen Explorer that will be used a platform for the primary small molecule screen. Mouse embryonic fibroblasts (MEFs) are cultured in 1536-well plates using DMEM + 10% FBS. Twenty-four hrs after plating, test compounds (solubilized in DMSO) are delivered and incubated with the cells for 24 hrs at 37 degree Celsius. Following the incubation, media with compound is aspirated and the cells are fixed in 4% paraformaldehyde (PFA) containing PBS + 0.2% TX-100. Next, PFA is aspirated, cells are washed two times with PBS plus 0.2% TX-100 and the cells are blocked for 1 hr at room temperature (blocking buffer: LiCOR Blocking Buffer plus 0.2% TX-100). This is followed by aspiration and staining with Alexa-488 conjugated-phospho-rpS6 Ser235/236 antibody for 2 hours at room temperature (Cell Signaling Technology # 4803, 1:50 dilution in blocking buffer). Cells are washed two times with PBS plus 0.2% TX-100, and stained with 10 uM propidium iodide (PI) for 20-25 minutes for cell number measurement (1:500 dilution of Hoescht staining is also added for IN Cell imaging). Active wells which are selected (based on Acumen results) are imaged on the IN Cell 1000 (GE Healthcare) using the D360/40X and HQ480/40X excitation filters for the Hoechst and Alexa-488 cytoplasmic stains, respectively. The fluorescence emission filters used were HQ460/40M and HQ535/50M for the Hoechst and Alexa-488 cytoplasmic stains, respectively. The normalized phospho-S6 staining is calculated as the ratio of […] for the single concentration rapamycin control (7.5 nM) and DMSO columns. […] Inhibition of the pathway is defined based on the normalized phospho-S6 intensity in rapamycin treated cells. Each treatment is reported as the % positive cells in the well, where thresholds are defined by selecting wells with the highest and lowest signal and differentiating between the % non-active and % active populations. […]
# Potency is read from the fitted curve at half-maximal effect.
SMILES,"activity, negative = inhibition [%]",Potency
COc1ccc(C(=O)Nc2cccc(-c3cn4ccsc4n3)c2)cc1OC,-19.6,–
CCOC(=O)c1ccc(N2C(=O)c3n[nH]c(-c4cccs4)c3C2c2cccc(F)c2)cc1 (stereo not given),–,13.1 µM (active)
COc1ccc(NC(=O)CCc2nc3c(C)nn(-c4ccc(C)cc4)c3n(C)c2=O)cc1,-1.68,–
O=C(CC1(O)C(=O)N(CCc2ccccc2)c2ccc(Br)cc21)c1ccccc1O (stereo not given),–,20.7 µM (active)
COc1ccc(Nc2nnc(-c3ccc(C)c(S(=O)(=O)N4CCN(C)CC4)c3)c3ccccc23)cc1,–,16.5 µM (active)
CCCCS(=O)(=O)c1oc(-c2ccc(F)cc2)nc1S(=O)(=O)c1ccccc1,–,4.14 µM (active)
O=C(Nc1cccc(C(=O)N2CCN(c3ccc(Cl)cc3)CC2)c1)c1nsc2ccccc12,-20.5,–
Oc1ccccc1-c1nc(-c2cccs2)c(-c2cccs2)[nH]1,-1.5,–
CCC1CCc2nc3sc(C(=O)Nc4ccc(F)c(F)c4)c(N)c3cc2C1 (stereo not given),–,5.85 µM (active)
CCOC(=O)c1c(NC(=O)c2ccc(S(=O)(=O)N3CCC(C)CC3)cc2)sc2c1CCN(C(C)C)C2,6.25,–
Cc1cccc(Nc2nnc(-c3ccc(C)c(S(=O)(=O)N4CCN(C)CC4)c3)c3ccccc23)c1,–,14.7 µM (active)
CCCCOc1cccc(C2c3c(-c4cc(C)ccc4O)n[nH]c3C(=O)N2CCOC)c1 (stereo not given),-12.8,–
CCc1ccc(NC(=O)c2ccc(F)c(S(=O)(=O)NCc3ccc(Cl)c(Cl)c3)c2)cc1,6.25,–
CCC1CN(C(=O)NCc2cccc(OC)c2)c2cc(Cl)ccc2O1 (stereo not given),-9.57,–
COC(=O)c1c(-c2ccc(Cl)cc2)noc1N1CCN(c2cc(C)ccc2C)CC1,8.33,–
CC(C)c1nn2c(=O)cc(COC(=O)c3ccc(NC(=O)c4cccs4)cc3)nc2s1,0,–
COc1ccc(-c2n[nH]c3c2C(c2ccc(O)cc2)N(c2ccc(Br)cc2)C3=O)cc1 (stereo not given),–,11.7 µM (active)
Cc1cccc(N2CCN(C(=O)Cn3c(=O)c4cccn4c4ccc(F)cc43)CC2C)c1 (stereo not given),-19.3,–
Cc1ccc2[nH]c(=O)c3cc(C(=O)NCCCN4CCC(C)CC4)sc3c2c1,–,5.85 µM (active)
Cc1ccccc1NC(=O)CSc1nc2ccc(NC(=O)c3ccccc3)cc2s1,-6.34,–
CCC(C(=O)Nc1cc(-c2nc3cccnc3s2)ccc1C)c1ccccc1 (stereo not given),-14.5,–
CC(C)OCCCN1C(=O)c2[nH]nc(-c3ccccc3O)c2C1c1ccc(OCc2ccccc2)cc1 (stereo not given),–,18.5 µM (active)
COc1cccc(-n2c(SCC(=O)Nc3c(C)cc(C)cc3C)nc3c([nH]c4ccccc43)c2=O)c1,-8.87,–
COc1cccc(C2CC(=O)Nc3cc4c(cc32)OCCO4)c1OC (stereo not given),-21.4,–
CCCCN1C(=O)C(O)(c2c(C)[nH]c3ccccc23)c2ccccc21 (stereo not given),-20,–
CC(C)N(C(=O)CSc1cn(CC(=O)N2CCCCCC2)c2ccccc12)C(C)C,-11.6,–
Cc1ccc(-c2cnc(NCc3ccc(C(F)(F)F)cc3)n2C)cc1,-41.9,–
CCCc1cc(=O)oc2cc(C)c3c(-c4ccccc4)c(C)oc3c12,-1.83,–
CCOc1ccc(CN2C(=O)c3ccccc3Sc3ccc(C(=O)O)cc32)cc1,6.25,–
COC(=O)C1=C(C)N(C(C)C)C(=O)C1(NC(=O)c1ccc(C(C)(C)C)cc1)C(F)(F)F (stereo not given),–,20.7 µM (active)
